# In the library only some 4% were active in any assay of this set; here they are far more common.
# CF NFkB inh: blocks PAF-induced NF-kB reporter in cystic fibrosis cells | KKLEB NF-kB-GFP reporter, GFP fluorescence overnight | inhibition, % at 5 µM | 0.86% of 360,000 active;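 active = at least 50% inhibition at 5 µM, scaled per plate between neutral and stimulator controls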;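 also: PAF is a Pseudomonas aeruginosa culture filtrate used as stimulus; plate controls were PAF-stimulated DMSO wells for no effect and unstimulated DMSO wells for full effect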
# TROY NFkB inh: TROY signaling inhibition. Q293 LMP1-TROYcd NF-kB luciferase reporter, 4 h. inhibition, % at 10 µM. 0.98% of 360,000 active;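 active = compounds whose plate-normalised and pattern-corrected inhibition of the luciferase reporter signal at the single screening dose is 50% or more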
# Peg3 prom inh: inhibitors of Peg3 promoter; HeLa PEG-Prom luciferase reporter, luminescence, overnight; inhibition, % at 20 µM; 1.7% of 360,000 active; AID 588405;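 active = inhibition of at least 50% at 20 µM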
# TWEAK Fn14 block: inhibitors of TWEAK-Fn14 interaction signaling; TWEAK-stimulated Fn14 reporter cells, luciferase luminescence, 8 h; inhibition, % at 10 µM; 2% of 360,000 active; AID 1159606; in the data active = inhibition above about 50%
# HIF-2a inh: HIF-2a inhibition; 786-0 RCC cells HIF-2a reporter, luciferase luminescence, overnight; 0.72% of 360,000 active; inhibition, % at 18.8 µM;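 active = inhibition of the luminescence signal of 40% or more relative to plate controls, in a single-dose primary screen at 18.75 µM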
# KKLEB cytotox: reduces viability of KKLEB cystic fibrosis airway cells | KKLEB CF airway cells viability, ATPlite luminescence, overnight; hits give low values; cells stimulated with P. aeruginosa culture filtrate | activity change (cytotoxicity), % at 5 µM | 0.36% of 360,000 active | AID 602141;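 active = corrected activity change at or below -50% at 5 µM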
# Active calls of the source: *; / = not tested or not shown.
SMILES,CF NFkB inh,TROY NFkB inh,Peg3 prom inh,TWEAK Fn14 block,HIF-2a inh,KKLEB cytotox
O=C(Nc1ccc2nc3n(c(=O)c2c1)CCCC3)c1ccccc1F,-5,-11,-120,-29,-154,3
O=C(Nc1nc(-c2cccs2)c(C(=O)C(F)(F)F)s1)c1ccco1,10,14,13,-8,-9,-11
COc1cc(C(=O)N2CCN(c3ccc([N+](=O)[O-])cc3)CC2)ccc1OCc1c(C)noc1C,-6,/,16,73*,10,-5
COc1cccc(N=Nc2ccc3ccccc3c2O)c1,-18,58*,-114,75*,-73,-30
CCN1CCc2nc(NC(=O)c3ccccc3)sc2C1,-7,50,36,85*,-9,-13
Cc1cccc2cc(-c3nc4ccc(C(=O)O)cc4[nH]3)c(=O)oc12,-4,1,22,85*,-24,-3
CCC(C)NC(=O)Nc1ccc(Br)cc1 (centres undefined),2,-27,-117,-7,-145,8
COc1ccc(C)cc1NC(=O)CN(C)S(=O)(=O)c1ccc2c(c1)CC(C)N2C(C)=O (centres undefined),-5,-2,4,-3,7,9
COc1cc(C2CC(=O)Nc3ccccc3S2)cc(OC)c1OC (centres undefined),-14,11,51*,42,11,-5
COc1ccc(C(=O)c2ccc(Cl)c([N+](=O)[O-])c2)cc1,64*,23,19,20,25,-44
COc1ccc(Nc2ncc(C(=O)O)c3ccccc23)cc1,17,-26,6,-12,-30,-6
Cc1ccc2cc(/C=N/NC(=O)c3ccccc3O)c(Cl)nc2c1,-4,65*,-5,3,-7,-6
CCCC(=O)OCCNc1cc(SCc2ccco2)c2nonc2c1[N+](=O)[O-],8,4,-6,6,7,0
CN1/C(=C\C(=O)COc2ccc3c(c2)OCO3)C(C)(C)c2ccccc21,-1,69*,-1,64*,8,1
COc1ccc(CSc2ccc(S(=O)(=O)N3CCCC3)cn2)cc1F,1,12,-2,16,-10,0
COC(=O)c1ccc2c(=O)[nH]c(COC(=O)c3c(-c4ccccc4)noc3C)nc2c1,-7,-12,2,3,11,-16
COc1ccc(N=C(C)C2=C(O)c3ccccc3C2=O)cc1,1,-12,-105,63*,-105,-24
CCN=C1NN=C(c2cc(C)n(CCc3ccccc3)c2C)CS1,4,5,-32,14,-14,-15
Cc1cc(C)c(-c2csc(NC(=O)/C=C/c3cccs3)n2)c(C)c1,58*,-5,-13,69*,-58,-62*
C=CCNC1=C(Cl)C(=O)c2ccccc2C1=O,17,-50,-1,13,-10,-8
Cc1ccc(NC(=O)c2nc[nH]c2C(=O)N2CCN(C(=O)OC(C)(C)C)CC2)cc1,-12,12,-10,-6,-17,16
COc1cccc2c(SCC(=O)N/N=C/c3ccc(O)c(O)c3)cc(C)nc12,16,8,22,22,0,-11
O=[N+]([O-])c1ccc(-[n+]2nc(-c3ccccc3)nn2-c2ccccc2)cc1,42,-51,42,14,15,-53*
COc1cc(Nc2ccc(S(N)(=O)=O)cc2)c([N+](=O)[O-])nc1[N+](=O)[O-],8,14,-9,4,17,2
OC(CNCCc1ccc(C(F)(F)F)cc1)COC(c1ccccc1)c1ccccc1 (centres undefined),14,26,111*,-21,4,-16
CC(=O)c1ccc2c(c1)N(Cc1ccccc1Cl)C(=O)C(C)S2 (centres undefined),11,5,22,-42,3,-18
CS(=O)(=O)N(CC(=O)O)Cc1cccc(CN(CC(=O)O)S(C)(=O)=O)c1,-15,1,2,-6,9,10
Cc1ncc(CO)c2c1Oc1nc(-c3ccccc3)nc(SCC(=O)Nc3cccc(O)c3)c1C2,-39,0,64*,1,-13,-15
Cc1cc(F)ccc1-c1cc(C(=O)NCc2cc(C(F)(F)F)cc(C(F)(F)F)c2)[nH]n1,-23,30,5,-53,-15,21
COc1cccc(OC)c1C(=O)OCC(=O)N(c1ccccc1)C1CCCCC1,-27,-3,16,-3,21,6
